HT1080 IDH1KD tx: kills HT-1080 cells with IDH1 knockdown. Potency, µM (series often up to 46.1 µM), most hits filed as cytotoxic. HT-1080 IDH1 knockdown viability, ATP luminescence, 48 h. 360,000 compounds, 2% hits
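In this qHTS, HT-1080 cells depleted of IDH1 are exposed for 48 h at 37 °C to compound titrations. Toxicity is scored from CellTiter-Glo luminescence, with DMSO as full viability and medium alone as none.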
KB-3-1 cytotox: KB-3-1 parental cell cytotoxicity. KB-3-1 viability, CellTiter-Glo ATP luminescence, 72 h. Potency, µM (doses to about 46.1 µM), most hits filed as cytotoxic. 400,000 compounds, 1.4% hits; further: nearly all actives have a fitted effect of over 60% in size
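72 h, 37 °C compound treatment of KB-3-1 parental cells; CellTiter-Glo added, 10 min, luminescence read. Data corrected against DMSO-only plates and normalized before curve fitting.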
TGFb SMAD3 inh: blocks TGF-b signaling | HepG2 CAGA-GFP TGF-b/SMAD3 reporter, GFP fluorescence, 18 h; TGF-beta stimulated, 500 pg/mL final | Potency, µM (titrated, usually from 46.1 µM), hits mostly inhibitors | 410,000 compounds, 1.2% hits; further: nearly all actives have a fitted effect of over 65% in size
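HEPG2 CAGA-GFP, 1000 cells/well; 2 h settle, 37 C; cpd via pin tool; TGF-b 500 pg/mL final; 18 h, 37 C; GFP imaging ex488/em500-530; %Activity normalised to -TGF-b and +DMSO controls; CRC fit, curve class.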
HT1080NT lethal: kills 2HG-producing HT-1080-NT fibrosarcoma cells; Potency, µM (top dose mostly 46.1 µM), most hits filed as cytotoxic; HT-1080-NT fibrosarcoma viability, CellTiter-Glo ATP luminescence, 48 h; AID 686970; 360,000 compounds, 1.6% hits;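 further: NT is the 2HG producing partner of a matched IDH1 knockdown line; nearly all actives have a fitted effect of over 55% in size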
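Read-out is CellTiter-Glo luminescence after 10 minutes at room temperature, following 48 hours' compound treatment of HT-1080-NT cells (750 cells/well, RPMI, 5% FBS, 37 degrees C).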
KB-V1 MDR tox: kills drug-selected multidrug resistant KB-V1 cells; Potency, µM (series often up to 46.1 µM), usual class: cytotoxic; KB-V1 MDR cells viability, CellTiter-Glo, 72 h; AID 1347076; 400,000 compounds, 3.4% hits; further: nearly all actives have a fitted effect of over 60% in size
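KB-V1 MDR subline cells in DMEM (phenol-red free, 10% FBS) exposed to compounds in qHTS concentration series for 72 h at 37 degrees C. Viability read by CellTiter-Glo luminescence; concentration-effect curves fitted after normalization and correction.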
HepG2 viability: counter-screen for TGF-b inhibitors: cytotoxicity in HepG2 cells | AID 588856 | 410,000 compounds, 0.76% hits | HepG2 CAGA-GFP viability, ATP luminescence, 18 h | Potency, µM (series often up to 46.1 µM), most hits filed as cytotoxic
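HepG2 CAGA-GFP cells (1000/well, DMEM with 1% FBS) received compound, then TGF-beta at 500 pg/mL final, and were incubated 18 hours at 37 degrees C. Viability was read by CellTiter-Glo luminescence. Media-only wells were set as complete cell-killing and DMSO as no toxicity.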
Hits are given with their value; ! = not active in a repeat. Compounds with a hit are over-represented: about 6.6% of the library has one in this group of screens. The call rests on the fitted dose curve; in most records, active means well fitted curve in the direction sought with a large enough effect; inconclusive means small, poorly fitted or top-dose-only effect, or another doubt; inactive means no such curve, though single readings can be large; an effect the other way counts as inactive or inconclusive.

COc1ccc(S(=O)(=O)NCCc2nnc3ccc(SCC(=O)Nc4ccc(C(F)(F)F)cc4)nn23)cc1 was read as KB-3-1 cytotox inactive, TGFb SMAD3 inh inactive, KB-V1 MDR tox inactive and HepG2 viability inactive.
For CCCn1c2c(c(=N)c3c1CCC3)CCC2 the results were HT1080 IDH1KD tx inconclusive, KB-3-1 cytotox inconclusive, TGFb SMAD3 inh inactive, HT1080NT lethal inconclusive, KB-V1 MDR tox inactive and HepG2 viability inactive.
Screening CCC1CCCCN1C(=O)c1cc(COc2ccc(-n3cncn3)cc2)on1 (configuration not stated) returned HT1080 IDH1KD tx inactive, KB-3-1 cytotox 18µM, TGFb SMAD3 inh inactive, HT1080NT lethal inconclusive, KB-V1 MDR tox 13µM and HepG2 viability inactive.
Screening Cc1cc(C)c(S(=O)(=O)NCC2CCC(C(=O)NCCCN3CCC(C)CC3)CC2)c(C)c1 (configuration not stated) returned HT1080 IDH1KD tx inconclusive, KB-3-1 cytotox inactive, TGFb SMAD3 inh inactive, HT1080NT lethal inconclusive, KB-V1 MDR tox inactive and HepG2 viability inactive.
`COc1cc(NC(=O)CSc2nc3ccccc3nc2Cc2ccccc2OC)cc(OC)c1` gave TGFb SMAD3 inh inactive and HepG2 viability inactive.
Clc1ccccc1Nc1nnc(-c2ccncc2)s1 was read as HT1080 IDH1KD tx 7.3µM, KB-3-1 cytotox inconclusive, TGFb SMAD3 inh inactive, HT1080NT lethal 7.3µM, KB-V1 MDR tox 9.2µM and HepG2 viability inactive.
For O=C(c1ccncc1)c1ccc(N2CCN(C3CC(=O)N(Cc4ccccc4)C3=O)CC2)cc1 (configuration not stated) the results were HT1080 IDH1KD tx inconclusive, KB-3-1 cytotox inconclusive, TGFb SMAD3 inh inconclusive, HT1080NT lethal inactive, KB-V1 MDR tox 16µM and HepG2 viability inactive.
`Cn1c(O)c(N=NC(=O)c2ccccc2O)c2ccccc21` gave HT1080 IDH1KD tx inconclusive, KB-3-1 cytotox inactive, TGFb SMAD3 inh inactive, HT1080NT lethal inactive, KB-V1 MDR tox 16.4µM and HepG2 viability inactive.
Cc1cc(OCc2nc(N)nc(N)c2-c2ccc(Cl)c(Cl)c2)ccc1[N+](=O)[O-] was read as HT1080 IDH1KD tx 0.82µM, KB-3-1 cytotox 2.1µM, TGFb SMAD3 inh inconclusive, HT1080NT lethal inconclusive, KB-V1 MDR tox 1µM and HepG2 viability inactive.
For COc1ccc(C)cc1NCc1cccc(OC)c1OC the results were HT1080 IDH1KD tx inactive, KB-3-1 cytotox inactive, TGFb SMAD3 inh inactive, HT1080NT lethal inactive, KB-V1 MDR tox inconclusive and HepG2 viability inactive.
For CCCCN(C(=O)NC(=O)Nc1nc2ccc(OC)cc2s1)S(C)(=O)=O the results were HT1080 IDH1KD tx inactive, KB-3-1 cytotox inconclusive, TGFb SMAD3 inh inactive, HT1080NT lethal inactive, KB-V1 MDR tox 9.2µM and HepG2 viability inactive.
Screening CC(=O)c1ccc(NC(=O)CCc2c(C)nn(-c3ccc4nnc(C)n4n3)c2C)cc1 returned TGFb SMAD3 inh inactive and HepG2 viability inactive.
For COc1ccccc1C(=O)Nc1ccc(S(=O)(=O)N2CCOCC2)cc1 the results were HT1080 IDH1KD tx inactive, KB-3-1 cytotox inactive, TGFb SMAD3 inh inactive, HT1080NT lethal inactive, KB-V1 MDR tox inconclusive and HepG2 viability inactive.
CCn1cc(C(=O)NCCc2ccc(OC)c(OC)c2)c(=O)c2cc(S(=O)(=O)N3CCc4ccccc4C3)ccc21 was read as KB-3-1 cytotox inactive, TGFb SMAD3 inh inconclusive, KB-V1 MDR tox inactive and HepG2 viability inactive.
Screening CCN(CC)/[N+]([O-])=N/OCOC(=O)c1ccccc1OC(C)=O returned TGFb SMAD3 inh inactive and HepG2 viability inactive.
`Cc1ccc2c(c1)c1ccc3c(c1n2C)C(=O)C=CC3=O` gave HT1080 IDH1KD tx inactive, KB-3-1 cytotox 16µM, TGFb SMAD3 inh inconclusive, HT1080NT lethal inactive, KB-V1 MDR tox inactive and HepG2 viability inactive.
Cc1cc(C=CC#N)cc(C)c1Nc1nc(Nc2ccc3c(c2)OCO3)c2[nH]cnc2n1 was read as KB-3-1 cytotox 18.4µM and KB-V1 MDR tox inconclusive.
Screening N#CC1=C(SCC(=O)c2ccc(Br)cc2)NC2=C(C(=O)CCC2)C1c1ccco1 (configuration not stated) returned HT1080 IDH1KD tx 10µM, KB-3-1 cytotox 10µM, TGFb SMAD3 inh inactive, HT1080NT lethal 13µM, KB-V1 MDR tox 21µM and HepG2 viability inactive.
`CCn1c(C)c(C2N3CC4(C)CN2CC(CC)(C3)C4=O)c2ccccc21` (configuration not stated) gave KB-3-1 cytotox inactive, TGFb SMAD3 inh inactive, KB-V1 MDR tox inactive and HepG2 viability inactive.
Screening COC(=O)Nc1ccc(S(=O)(=O)Nc2cccc3ccccc23)cc1 returned HT1080 IDH1KD tx inactive, KB-3-1 cytotox inconclusive, TGFb SMAD3 inh inactive, HT1080NT lethal inactive, KB-V1 MDR tox 15µM and HepG2 viability inactive.
`Cc1ccc(C)c(S(=O)(=O)NCC(c2ccco2)S(=O)(=O)c2ccc(F)cc2)c1` (configuration not stated) gave TGFb SMAD3 inh 11µM and HepG2 viability inactive.
Screening CCCCc1c(-c2ccccc2OC)ncn1C1CCCC1 returned HT1080 IDH1KD tx inconclusive, KB-3-1 cytotox 18.4µM, HT1080NT lethal inconclusive and KB-V1 MDR tox 13µM.
Screening O=C(CSc1nccn1-c1cccc(Cl)c1)Nc1cccc2ccccc12 returned TGFb SMAD3 inh inconclusive and HepG2 viability inactive.
Screening N#CCc1ccc(NC(=O)Nc2cccc(Cl)c2)cc1 returned HT1080 IDH1KD tx inactive, KB-3-1 cytotox inconclusive, TGFb SMAD3 inh inactive, HT1080NT lethal inactive, KB-V1 MDR tox 14.6µM and HepG2 viability inactive.
O=C(COC(=O)c1ccccc1OCCOc1ccccc1)Nc1ccc(Br)cc1 was read as KB-3-1 cytotox inconclusive, TGFb SMAD3 inh inactive, KB-V1 MDR tox inactive and HepG2 viability inactive.

From PubChem
